Mtb betalactam – beta-lactam sensitization of Mtb H37Rv, H37Rv; M. tuberculosis H37Rv growth with meropenem, percent inhibition; inhibition, % at 25 µM; actives 0.27% (n = 330,000); call rule not given here;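 further: growth measured after seven days incubation then overnight dye step; 0% = bacteria only wells and 100% = bacteria with antibiotic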
MazF activator – activators of E. coli MazEF toxin-antitoxin RNase, primary screen, biochemical, fluorescence, uHTS; AID 504720, 2011; activation, % at 20 µM; actives 0.32% (n = 350,000); FAM/BHQ RNA-DNA oligo cleavage fluorescence, 5 h; Endoribonuclease toxin MazF (Escherichia coli (strain K12)), P0AE70; in the data active means activation above about 50%
Target sequence (P0AE70 whole entry, looked up): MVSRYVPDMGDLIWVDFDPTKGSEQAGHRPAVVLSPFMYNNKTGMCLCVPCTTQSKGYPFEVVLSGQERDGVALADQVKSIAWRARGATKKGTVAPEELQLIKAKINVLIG
Vc quorum ag – inducers of Vibrio cholerae quorum light production without autoinducers, primary screen, BH1578 luxS cqsA deficient, single point | activation, % at 18.7 µM | actives 0.16% (n = 350,000) | V. cholerae BH1578 lux reporter, luminescence, 6 h; in the data active means activation mostly above about 9.7%, no sharp cut-off
Mtb UGM inh – M. tuberculosis UGM enzyme inhibitors, primary screen, biochemical, fluorescence polarization, single point | purified UGM, fluorescence polarization probe displacement | inhibition, % at 10 µM | UDP-galactopyranose mutase (Mycobacterium tuberculosis (strain ATCC 25618 / H37Rv)), … | actives 0.06% (n = 320,000) | AID 504406, 2011; in the data active means inhibition above about 10%, passing the limit was not always enough
FadD28 FP inh – inhibitors of FadD28 bisubstrate probe binding, primary screen, biochemical, fluorescence polarization, single point. inhibition, % at 12.5 µM. AID 588549, 2011. actives 0.22% (n = 360,000). Mycobacterium tuberculosis FadD28 fatty-acid-AMP ligase; in the data active means inhibition above about 8.5%, passing the limit was not always enough
Rv3671c protease – Rv3671c serine protease inhibitors, primary screen, biochemical, fluorescence polarization, M. tuberculosis H37Rv; P9WHR9; inhibition, % at 5.96 µM; actives 0.048% (n = 320,000); in the data active means inhibition above about 38%;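 further: extracellular domain of Rv3671c used as enzyme; 0% = enzyme with DMSO and 100% = no enzyme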
Target sequence (P9WHR9 whole entry, looked up, the tested form may be a part): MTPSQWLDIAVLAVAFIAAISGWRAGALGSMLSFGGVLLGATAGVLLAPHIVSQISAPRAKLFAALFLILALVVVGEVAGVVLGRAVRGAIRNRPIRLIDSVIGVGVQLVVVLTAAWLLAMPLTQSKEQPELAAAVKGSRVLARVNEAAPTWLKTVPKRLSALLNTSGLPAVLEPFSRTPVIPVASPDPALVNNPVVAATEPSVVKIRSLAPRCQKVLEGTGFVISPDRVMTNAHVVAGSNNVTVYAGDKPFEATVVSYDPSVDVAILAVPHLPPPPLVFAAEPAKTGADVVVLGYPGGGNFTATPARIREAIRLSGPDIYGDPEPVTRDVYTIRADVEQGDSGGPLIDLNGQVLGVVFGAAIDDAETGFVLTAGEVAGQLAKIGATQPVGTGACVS
* marks the source's active call; other numbers are inactive results; i = inactive; x = not tested or not shown; + = active, no number. Sampled rows, rich in hits. Any-hit rate of the full collection: about 0.74%.

SMILES	Mtb betalactam	MazF activator	Vc quorum ag	Mtb UGM inh	FadD28 FP inh	Rv3671c protease
Cc1noc(NS(=O)(=O)c2ccc(NC(=O)/C=C/c3ccc(Br)cc3)cc2)c1C	8.3	0.4	i	1.6	9.7*	x
CCOc1ccc2c(ccc(/C=C/c3cc(C)c4cccnc4c3O)[n+]2C)c1	x	-1.1	-0.8	x	15.8*	x
Cc1ccc(C2NC(=O)Cc3ccccc32)cc1 (stereo not given)	-3.6	247.2*	i	-1.3	-1.6	1.0
O=C(COc1ccccc1)Nc1ccc(CN2CCCCC2)cc1	-7.6	-1.1	-0.3	-3.3	15.8*	-3.5
CC(C)OCCCn1c(=NC(=O)c2ccncc2)c(C#N)cc2c(=O)n3ccccc3nc21	0.4	-3.6	3.3	38.1*	1.4	-1.6
CC1CN(C(=O)c2cc3cc([N+](=O)[O-])ccc3oc2=O)CC(C)O1 (stereo not given)	0.2	9.4	i	-1.4	-2.4	-3.0
COc1ccc(C(=O)NCCc2c[nH]c3ccccc23)cc1S(=O)(=O)N1CCOCC1	-6.0	-7.7	3.4	1.4	8.4*	2.4
CC(C)C(NC(=O)c1ccc(F)cc1)C(=O)N1CCOCC1 (stereo not given)	0.3	9.6	-0.3	-1.6	-1.5	-5.7
COc1ccc(-c2ccc(-c3noc(-c4ccccc4OC)n3)c(OC)n2)cc1	88.3	61.2*	3.1	-0.9	-6.0	-20.6
COc1ccc(N2CCCC2)c(NC(=O)c2ccc(Br)o2)c1	2.3	62.6*	0.6	1.0	0.8	0.5
Fc1cccc(-c2cncc(N3CCN(CCN4CCCC4)CC3)n2)c1	x	x	i	x	-0.1	x
CCCC(NC(=O)c1ccc(Br)o1)c1nc2ccccc2[nH]1 (stereo not given)	-1.9	3.1	i	2.7	-4.5	1.3
CC1(C)CC(=O)C2=C(C1)NC(=O)CC2c1ccc(F)cc1 (stereo not given)	-0.6	2.4	30.2*	0.3	-7.8	-3.7
O=C1/C(=C/c2cccs2)SC(=S)N1NS(=O)(=O)c1ccccc1	15.1	-7.2	-0.4	0.9	-2.1	2.3
N#CC(C#N)=Cc1ccc(-c2ccccc2F)o1	5.4	148.6*	-0.3	4.7	-3.3	2.9
O=C1NC(=S)SC1=Cc1ccc(Cl)cc1	x	-26.8	i	x	-1.1	x
FC(F)(F)c1ccccc1CNCc1ccc2c(c1)OCO2	5.5	9.3	i	-0.1	-1.4	x
CC(=O)N1CCN(S(=O)(=O)c2cccc(C(=O)NNC(=O)Cn3nc(C)cc3C)c2)CC1	-1.6	-2.3	i	10.4*	x	5.6
Cc1ccc(S(=O)(=O)NCCC(C)C)cc1[N+](=O)[O-]	-3.8	8.9	-0.3	0.1	0.3	-3.0
CCC(C)c1ccc(N2C(=O)NC(=O)/C(=C/c3cccn3CCOc3ccc(C)cc3)C2=O)cc1 (stereo not given)	32.2	123.8*	x	6.5	-1.4	-16.7
Cc1cc2c(C(C)C)c(O)c(O)c(C=O)c2c(O)c1-c1c(C)cc2c(C(C)C)c(O)c(O)c(C=O)c2c1O	x	x	-0.1	x	51.0*	x
COc1ccccc1C(CNC(=O)C(CCSC)NC(=O)c1ccccc1Cl)N1CCCC1 (stereo not given)	x	0.1	i	x	0.2	x
N#Cc1cc2ccccc2nc1SCC(=O)Nc1ccccc1N1CCOCC1	-7.8	50.8*	-1.0	1.9	-1.7	-30.2
O=C(Nc1ccc(S(=O)(=O)N2CCCCC2)cc1)c1ccc(CN2CCc3ccccc3C2)cc1	87.9	-15.9	16.7*	0.2	-3.1	-131.8
Cc1nc(S/C(=C\c2ccc(-c3ccc(C(=O)O)c(Cl)c3)o2)C(=O)O)n[nH]1	x	-18.4	-0.3	x	19.9*	x
SMILES	Mtb betalactam	MazF activator	Vc quorum ag	Mtb UGM inh	FadD28 FP inh	Rv3671c protease
CCn1c(=N)c(S(=O)(=O)c2ccccc2)cc2c(=O)n3ccccc3nc21	-1.4	228.2*	i	1.4	-2.0	-5.7
CCCCn1c(NC(=O)c2ccc(Br)o2)c(C(=O)OCC)c2nc3ccccc3nc21	4.4	80.0*	i	-2.5	-3.8	-256.2
COc1ccc(OCc2nnc(SCC(=O)Nc3ccc(C)cc3)o2)cc1	97.4	-1.5	-0.3	4.4	-1.9	5.4
Cc1cccn2c(=O)c3cc(S(=O)(=O)c4ccc(Br)cc4)c(=N)n(C4CCCCC4)c3nc12	2.7	-17.1	i	3.2	-2.9	2.1
C=COCCNC(=S)N1CCOCCOCCN(C(=S)NCCOC=C)CCOCC1	-4.6	-5.6	i	1.6	0.4	-9.5
CN1C/C(=C\c2ccc(N3CCOCC3)cc2)C(=O)/C(=C/c2ccc(N3CCOCC3)cc2)C1	6.3	56.6*	-0.6	-1.5	-0.9	3.6
O=C(CNC(=O)c1ccc2ccccc2c1)NCc1ccc(F)cc1	5.8	-18.6	-0.2	-1.1	0.7	9.8
COc1ccc(Nc2cc(Nc3ccccc3)ncn2)cc1	-1.0	-11.7	-1.0	1.8	-2.3	-12.4
COc1ccc(N(CC(=O)Nc2ccccc2C(F)(F)F)C2=NC3CS(=O)(=O)CC3S2)cc1 (stereo not given)	-7.0	1.2	-0.2	0.9	-1.9	-1.8
O=C(NC(=S)NCc1nc2ccccc2[nH]1)c1ccccc1F	8.0	3.7	0.1	-1.7	8.9*	-5.1
CCOc1nc(NC2CCCC2)nc(N2CCC(C)CC2)n1	43.7	3.4	-1.3	1.5	-3.9	2.0
CC1(C2CC2)NC(=O)N(CC(=O)Nc2ccc(OC(F)F)cc2)C1=O (stereo not given)	x	1.7	i	x	-4.1	x
COc1cccc(N(CC(=O)NCCSc2ccccn2)S(=O)(=O)c2ccccc2)c1	-1.9	-29.7	-0.5	-1.4	-1.5	-3.6
CCc1ccc(OCc2n[nH]c(=S)n2C(C)CCCC(C)C)cc1 (stereo not given)	1.6	-10.7	-0.2	-1.8	-5.5	9.2
O=C(c1cccc(S(=O)(=O)Nc2ccc(F)cc2)c1)N1CCC1	-9.7	5.2	-0.5	-0.3	-1.7	3.5
COc1ccc(/C=C2/C(=O)N=C(N)N2C)cc1OC	-4.5	-5.3	16.7*	-0.1	-0.4	1.6
CC1CCC(=NNS(=O)(=O)c2ccc([N+](=O)[O-])cc2)CC1 (stereo not given)	x	110.2*	x	x	-4.8	x
N#C/C(=C/c1ccc(O)c(O)c1)c1nc2ccccc2[nH]1	1.7	-62.4	-0.6	-2.9	12.1*	7.7
COC(=O)c1c(C)cc(O)c(C=O)c1O	-2.2	3.9	-0.4	0.3	0.1	0.5
CCC(C)(C)C1CCC(=NNS(=O)(=O)c2ccc(C)c([N+](=O)[O-])c2)CC1 (stereo not given)	0.6	125.1*	-0.4	1.8	-1.9	0.0
Cc1cc(C)c2c3c(c(-c4ccccc4)n2n1)c(=O)n(C)c(=O)n3C	x	7.2	-0.3	x	0.4	x
O=C1Nc2ccccc2Oc2cc([N+](=O)[O-])cc(Oc3ccccc3)c21	3.1	53.2*	-0.3	3.1	-0.6	-3.4
Cn1c(Cc2cccs2)nnc1SCC(=O)Nc1ccc(F)cc1F	-2.4	-2.3	-1.8	1.0	1.5	7.5

High-throughput results (PubChem)
